PLK1 PBD block – qHTS for Inhibitors of PLK1-PDB (polo-like kinase 1 - polo-box domain): Primary Screen. 360,000 tested, 2.8% active. Potency, µM, without a hit: max response, negative = inhibition, most hits filed as inhibitors. Plk1 PBD binding of FITC phosphopeptide, fluorescence polarization. AID 720504, 2013; further: series mostly up to about 57 µM; nearly all actives have a fitted effect of over 65% in size
TrxR1 inh – qHTS Assay for Inhibitors of Mammalian Selenoprotein Thioredoxin Reductase 1 (TrxR1): qHTS | recombinant rTrxR1, NADPH fluorescence consumption, selenite substrate | Potency, µM (series often up to 114 µM), for inactives: top-dose activity change, negative = inhibition, actives largely listed as inhibitors | 390,000 tested, 1% active; further: nearly all actives have a fitted effect of over 65% in size
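Rat TrxR1 (90 nM in the dispensed reagent) was pre-reduced with 400 uM NADPH for 5 min at room temperature, then incubated with compound for 15 min. After 400 uM selenite was added, NADPH fluorescence (Ex 340/Em 450 nm) was followed for 8 min.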
TrxR1 substrate – qHTS Assay for Substrates of Mammalian Selenoprotein Thioredoxin Reductase 1 (TrxR1): qHTS. AID 588456, 2011. Potency, µM (doses to about 114 µM), for inactives: at the top dose activity change, negative = substrate turnover. Thioredoxin reductase 1, cytoplasmic (Rattus norvegicus), O89049. 390,000 tested, 0.01% active. purified TrxR1 substrate turnover, NADPH consumption readout; further: nearly all actives have a fitted effect of over 50% in size
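Rat TrxR1, dispensed at 90 nM, was prereduced with 400 uM NADPH (final) for 5 min at ~22 deg C, then incubated with compound 15 min before 400 uM selenite. A first-read NADPH fluorescence drop versus no-compound background flagged substrates.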
Sfp inh – qHTS Assay for Inhibitors of Bacillus subtilis Sfp phosphopantetheinyl transferase (PPTase) | Biochemical Sfp PPTase activity, qHTS | Potency, µM, inactives show largest response in the series, negative = inhibition, actives largely listed as inhibitors | 310,000 tested, 3.5% active | AID 1490, 2009;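 further: the enzyme is Sfp with the accession as filed and its product quenches rhodamine fluorescence; 0% = enzyme reaction without inhibitor and -100% = no enzyme wells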
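Fluorescence-quenching assay: 15 nM Sfp-PPTase preincubated 15 min at room temperature with compound, then 5 uM rhodamine-CoA and 12.5 uM BHQ-2-labelled YbbR peptide added. Fluorescence (ex 525/em 598 nm) read at start and after 30 min; difference gives rate.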
IDH1 R132H inh – qHTS for Inhibitors of mutant isocitrate dehydrogenase 1 (IDH1): qHTS; Isocitrate dehydrogenase [NADP] cytoplasmic (Homo sapiens), O75874; IDH1-R132H enzyme, NADPH consumption, diaphorase/resazurin fluorescence; Potency, µM (series often up to 76.6 µM), for inactives: at the highest dose activity change, negative = inhibition, hits mostly inhibitors; 390,000 tested, 0.093% active; AID 602179, 2012; further: nearly all actives have a fitted effect of over 65% in size
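IDH1-R132H (0.5 ug/mL dispensed) in pH 7.5 Tris buffer was preincubated 30 min with compound, then given a substrate mix of 0.016 mM NADPH and 2 mM alpha-KG for 80 min at room temperature; remaining NADPH was read by diaphorase/resazurin fluorescence.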
VDR inhibitor – Inhibitors of the vitamin D receptor (VDR): qHTS. VDR-SRC2-3 peptide fluorescence polarization, 2 h. Potency, µM, inactives show max response, negative = inhibition, actives largely listed as inhibitors. AID 504847, 2011. 400,000 tested, 0.93% active. Vitamin D3 receptor (Homo sapiens), P11473
Target sequence (P11473 whole entry, looked up): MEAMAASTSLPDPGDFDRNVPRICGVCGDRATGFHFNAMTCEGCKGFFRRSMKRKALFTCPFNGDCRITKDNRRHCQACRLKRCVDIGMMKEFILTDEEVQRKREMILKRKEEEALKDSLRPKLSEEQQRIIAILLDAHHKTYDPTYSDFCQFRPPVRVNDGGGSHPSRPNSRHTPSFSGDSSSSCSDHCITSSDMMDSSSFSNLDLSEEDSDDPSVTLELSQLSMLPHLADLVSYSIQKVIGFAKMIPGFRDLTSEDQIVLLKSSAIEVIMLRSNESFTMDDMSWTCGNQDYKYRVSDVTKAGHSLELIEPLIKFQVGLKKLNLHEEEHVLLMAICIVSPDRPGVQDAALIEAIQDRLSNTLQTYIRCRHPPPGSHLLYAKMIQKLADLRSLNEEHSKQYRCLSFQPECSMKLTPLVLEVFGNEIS
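Two reagent solutions held at 4 deg C in the dark were dispensed, compounds pinned at 23 nl, and the mixture incubated 2 h at room temperature. Read-out: fluorescence polarization of VDR–SRC2-3 peptide binding.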
An asterisk follows results filed as active; ? = inconclusive; . = no result given; ! = not active in a repeat; [ ] = remark or other dose. Shown are actives, neighbours in structure and some others; about 5.2% of the full set was active somewhere. The call rests on the fitted dose curve; in most records, active means well fitted curve in the direction sought with a large enough effect; inconclusive means small, poorly fitted or top-dose-only effect, or another doubt; inactive means no such curve, though single readings can be large; an effect the other way counts as inactive or inconclusive. Unless noted, on the % scale 0 is the no-effect control and ±100 the full control effect; potency means the concentration at half of the fitted maximal effect.

SMILES | PLK1 PBD block | TrxR1 inh | TrxR1 substrate | Sfp inh | IDH1 R132H inh | VDR inhibitor
Cc1ccc(C(c2ccc(C)o2)c2cccc([N+](=O)[O-])c2O)o1 | ? | -7% | 1% | ? | 3% | 9%
CCc1nc2c(OCCc3cccc(OC)c3)cccn2c1N(C=O)Cc1ccc(OC)cc1 | -14% | . | . | . | . | .
c1ccc(CNc2nc(N3CCN(Cc4ccccc4)CC3)nc3ccccc23)cc1 | -11% | 2%[57.1 µM] | -1%[57.1 µM] | 56µM* | -2% | 2%
Cc1ccc(S(=O)(=O)N(C)C)cc1NC(=O)c1cc(-c2ccco2)nc2ccccc12 | -14% | 3.5µM* | 63% | -6% | 10% | -20%
CCOCCn1c(=O)c2c(nc3n2CC(C)CN3CCc2ccccc2)n(C)c1=O (stereo not drawn) | -4% | 10% | -4% | -7% | 28% | 0%
CCOc1ccc(N2C(=O)CC(NCc3ccc(S(N)(=O)=O)cc3)C2=O)cc1 (stereo not drawn) | 11µM* | -8% | -5% | 8% | -8% | ?
CC(C)C(C(=O)NCC1CCCO1)N(Cc1ccco1)C(=O)CNS(=O)(=O)c1ccccc1 (stereo not drawn) | -4% | 28% | 13% | 19% | 0% | -3%
COC1=CC(=O)C(C(=O)c2ccccc2)=CC1=O | . | . | . | 40µM* | . | 32µM*
O=C(c1cccs1)N1N=C(c2ccccc2)CC1c1ccccc1O (stereo not drawn) | -5% | 11% | 9% | -4% | 2% | -1%
NC(=O)c1c(NC(=O)C2CC=CCC2C(=O)O)sc2c1CCCCC2 (stereo not drawn) | 27µM* | 1% | 6% | 35µM* | 7% | 71µM*
CC1(C)OC(=O)C2(Cc3ccccc3N3CCC(c4ccccc4)CC32)C(=O)O1 (stereo not drawn) | . | 6% | 3% | . | . | -12%
Oc1ccc(C2CNCc3sccc32)cc1O (stereo not drawn) | -10% | ? | 16%[57.1 µM] | . | 0% | 13µM*!
COc1ccccc1C(=O)/C=C/c1ccc(N2CCCCC2)c([N+](=O)[O-])c1 | -14% | -2% | -11% | 1% | 9% | 79µM*
CCOCCCNC(=O)c1ccc2c(c1)ncn2-c1ccc(C)cc1C | 19µM* | 18% | -2% | 2% | -14% | ?
Cc1ccc(C(=O)NN2C(=O)c3ccc(S(=O)(=O)c4ccc(C(=O)O)cc4)cc3C2=O)cc1 | 21µM* | 20%[57.1 µM] | 5% | 5% | -3% | 40µM*
O=C1OC(CN(Cc2ccccc2)Cc2ccccc2)CN1N=Cc1ccc([N+](=O)[O-])o1 (stereo not drawn) | -18% | 56µM* | -15% | . | 1% | 3%
COc1ccc(OCC#CCN2CC(C)OC(C)C2)cc1 (stereo not drawn) | -28% | 16µM* | -2% | ? | -1% | 10%
CC(C)C(=O)Nc1cccc(S(=O)(=O)NC2=NCCC2)c1 | -14% | . | . | . | -1% | .
CC(C)Cc1nn2c(=O)cc(COC(=O)c3cccc(NS(C)(=O)=O)c3)nc2s1 | . | -4%[57.1 µM] | -8%[57.1 µM] | . | 0% | 13%
CCN(CC(=O)Nc1c(F)cccc1F)C(=O)c1ccc2ncsc2c1 | -5% | 17% | 8% | . | -1% | -5%
COc1cc(-c2nn3c(-c4cc(-c5ccccc5)n[nH]4)nnc3s2)cc(OC)c1OC | . | 22% | 19%[0.0914 µM] | . | . | -13%
COc1ccccc1NC(=O)CCc1nc2ccccc2s1 | 21µM* | 21%[57.1 µM] | 8%[57.1 µM] | 19% | 3% | ?
CCC(C)(C)C(=O)O[C@H]1C[C@@H](C)C=C2C=C[C@H](C)[C@H](CC[C@@H]3C[C@@H](O)CC(=O)O3)[C@H]21 | 30µM* | 2% | -2% | 3% | 4% | ?
NC(=O)NN=C1c2cc(S(=O)(=O)N3CCOCC3)ccc2-c2ccc(S(=O)(=O)N3CCOCC3)cc21 | . | 0% | 0% | . | . | 23%
CCc1ccc2[nH]c(=O)c(CN(Cc3ccccc3)Cc3nnnn3C(C)(C)C)cc2c1 | . | 6% | 2% | . | . | -12%
